Source: PubChem BioAssay
Many of the other results were omitted from the sample, so hits are more common in it than they were.
Pf Dd2 inh – inhibitors of Plasmodium falciparum Dd2 growth | P. falciparum Dd2 growth, SYBR Green, 72 h | Potency, µM (titrated, usually from 28.9 µM), without a hit: top-dose activity, negative = inhibition, actives largely listed as inhibitors | hit rate 4.3% among 120,000 | AID 1347417; active means well fitted inhibition curve with a large enough effect;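 further: plate controls were DMSO vehicle for no effect and reference drug for full effect; nearly all actives have a fitted effect of over 65% in size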
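Readout: SYBR Green fluorescence, 485 nm excitation, 535 nm emission, after ~16 h lysis at 37C. Before that, Dd2-infected red cells (2.5% hematocrit) grew 72 h with compound, 29 uM top final concentration.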
Active calls of the source: *; i = inactive; [ ] = dose if it differs, or a comment. Potency means the concentration at half of the fitted maximal effect.

SMILES | Pf Dd2 inh
COc1ccc(-c2nc(-c3ccccc3)nc3c2CN(C(=O)Cc2ccccn2)CC3)cc1 | 5.6µM*
O=C([C@H]1C[C@@H](F)CN1C(=O)c1ccc(C(F)(F)F)cc1)N1CCOCC1 | i
CCCn1c(C)cnc1CC1CCN(C(=O)c2cnc(C)cn2)CC1 | 4%
Cc1ccc(NC(=O)[C@@H]2CNC[C@H](C(=O)N3CCN(CCO)CC3)C2)cc1 | -3%
Cc1cccc(NC(=O)c2c(NC(=O)c3ccco3)sc3c2CCC(C)C3)c1 (centres undefined) | i
CC(C)C[C@@H]1N[C@H](C(=O)NC2CCC2)Cc2cn(CC3CC3)c3cccc1c23 | 14µM*
COc1ccc(NC(=O)C2(C)CCCCC(=O)N2)cc1F (centres undefined) | -7%
CCC(=O)N1CCc2cc(Br)cc(S(=O)(=O)N3CCCC(C(=O)Nc4cc(C)ccc4OC)C3)c21 (centres undefined) | i
Cc1cc(NC(=O)CC[C@H]2NC(=O)c3ccccc3NC2=O)nn1C | -9%
Cc1cccc(CNC(=O)c2c(OCC(C)C)cc(=O)n3c2CCCCC3)c1 | -4%
Cc1ccc(NC(=O)CN(C)S(=O)(=O)c2cccc3cccnc23)cc1F | i
O=C(CSc1nc2c([nH]c3ccccc32)c(=O)n1-c1ccc(F)cc1)Nc1ccc2c(c1)OCO2 | 11µM*
Cc1ccccc1-n1nnnc1C(c1ccccc1)N(C)C(=O)c1cn[nH]n1 (centres undefined) | -16%
COc1ccc(/C=C/C(=O)Nc2nc3n(n2)C(c2ccccc2)C=C(c2ccccc2)N3)cc1 (centres undefined) | 7.9µM*
Cc1ccc(N2CCN(C(=O)c3cc4n(n3)CC(c3ccc(Cl)cc3)OC4)CC2)c(C)c1 (centres undefined) | i
Cc1ccncc1C(=O)N1CC(c2nc(CCN(C)C(=O)C3CC3)no2)C1 | 4%
Cc1ccc(C(=O)NC2CCN(c3cc(-c4ccc(F)cc4)[nH]n3)CC2)cc1C | i
Cc1n[nH]c(C)c1CCc1nc2c3ccccc3nc(SCC(=O)Nc3ccc(F)cc3)n2n1 | 8.9µM*
CCc1ccc(NC(=O)NCC2CCOCC2)cc1 | 4%
COCC1CN(C(C)=O)CC12CCN(C(=O)c1cccc(C)c1)CC2 (centres undefined) | 68%
CN(C)c1ccc(-c2nc3ccccn3c2Nc2ccc3c(c2)OCCO3)cc1 | 10µM*
O=C1[C@H]2CN(Cc3ccc(F)cc3Cl)C[C@H]2C(=O)N1Cc1ccc2c(c1)OCO2 | -2%
O=C(c1cc2ccccc2[nH]1)N1CCN(c2cc(-c3ccccc3)[nH]n2)CC1 | i
O=C(Cc1c[nH]c2ncc(-c3ccc(Oc4ccccc4)cc3)cc12)N1CCOCC1 | -3%[44.1 µM]
CCOc1cc(-c2nnc(SCC(=O)NCc3ccc(C)cc3)nc2-c2ccc(OC)c(OCC)c2)ccc1OC | 13%
SMILES | Pf Dd2 inh
COc1cc(-c2n[nH]c(=O)n2CCC(=O)O)ccc1O | -2%
CN(C)C(=O)C1CN(C(=O)Nc2ccc(F)cc2)CC12CCOCC2 (centres undefined) | 17%
COc1ccc(C2Cn3nnc(C(=O)NC4CCCCCCC4)c3CO2)cc1 (centres undefined) | 8.9µM*
O=c1[nH]nc2n1CCN(C1CCOCC1)CC2 | -3%
COc1cccc(CN2CCCC(NC(=O)Nc3ccccc3OC)C2)c1 (centres undefined) | -23%
CCOCC(=O)N1CCC(N2C(=O)CCC2C(=O)NCc2ccccc2)CC1 (centres undefined) | 14%
CC(C)NC(=O)c1nc(-c2cccc(C(F)(F)F)c2)c2ccccn12 | -10%[44.1 µM]
C[C@@H](NC(=O)N1CCOC[C@H]1c1ncc(-c2ccc(Cl)cc2)[nH]1)c1ccccc1 | 13µM*
Cc1c(Cl)cccc1NC(=O)c1ccc(C(=O)Nc2cccc(Cl)c2C)cc1 | 30%
COc1cccc(C(=O)N2CCN(c3cc(C(F)(F)F)ncn3)CC2)c1 | -5%
CCC(c1cccs1)N1C(=O)[C@H]2CN(S(=O)(=O)c3ccc(F)c(C)c3)C[C@H]2C1=O (some centres undefined) | 5%
CC(=O)N1CCCC2(C1)C(=NC1CCCC1)NC(=O)N2c1cc(F)cc(F)c1 (centres undefined) | -13%
Cc1nn2c(c1-c1ccccc1N1CCCC1)N(C(=O)c1ccc(F)cc1)CCC2 | -25%[44.1 µM]
CCN1C(=O)Cc2cc(C(=O)NCCC(C)C)ccc21 | i
C[C@]1(CO)[C@H]2Cc3sc(NC(=O)C4CCCCC4)nc3[C@@H](CC(=O)O)[C@]2(C)CC[C@H]1O | -21%
Cc1cnc(CC2CCN(C(=O)C3CCOC3)CC2)n1Cc1ccc(F)cc1 (centres undefined) | -3%
CCCCCC(=O)Nc1nc2c(s1)C[C@@H]1[C@](C)(CO)[C@H](O)CC[C@@]1(C)[C@@H]2CC(=O)NC1CCCC1 | 11µM*
Cc1ccc2nc(-c3cccs3)c(Nc3ccc4c(c3)OCCO4)n2c1 | 16%
COc1ccc(CNC(=O)c2cc3c(n2C)CCN(Cc2ccccc2)C3)cc1OC | -26%
Cc1ccc(S(=O)(=O)c2nnn3c2nc(N2CCC(C(N)=O)CC2)c2cc(Cl)ccc23)cc1C | -16%
CN1C(=O)C(CC(N)=O)=C2CCCCC21 (centres undefined) | -22%
Cc1ccc(-c2cccc(C=O)c2)c(C)c1 | 4%[44.1 µM]
CCOC(=O)CCNC(=O)N1CCC(OC2CCN(Cc3ccccc3)CC2)CC1 | 37%
O=C1NCCOCCCN(S(=O)(=O)c2ccc3c(c2)CCC3)[C@H]2CCC[C@@H]12 | -23%
Cc1ccc(-n2ncc3c(N4CCN(c5ccccc5)CC4)ncnc32)cc1C | 61%
SMILES | Pf Dd2 inh
O=C(Nc1ccc(F)cc1)N[C@H]1[C@H](O)[C@@H](N2CCC(Cc3ccccc3)CC2)[C@@H]2OC[C@H]1O2 | i
Cc1cc(C)c(S(=O)(=O)NCCn2c(C)cnc2C2CC2)c(C)c1 | 11µM*
COc1ccccc1N1CCN(C(=O)c2c(C)oc3ncn(CC(C)C)c(=O)c23)CC1 | 8%
COc1ccc(OC)c(NC(=O)c2c(NCc3ccc(OC)c(OC)c3)sc3c2CCC3)c1 | 7.9µM*
COc1cc(C(=O)N2[C@@H]3CC[C@H]2CC(NC(=O)c2ccncc2)C3)cc(OC)c1OC (some centres undefined) | i
Cc1cccc(N2C(=O)CSC23C(=O)N(CC(=O)NCc2ccccc2Cl)c2ccccc23)c1 (centres undefined) | 10µM*
O=C1CC(c2ccccc2)N(S(=O)(=O)c2cccc3cccnc23)CCCCCCN1 (centres undefined) | -8%
O=C(Nc1cc(Cl)cc(Cl)c1)c1ccc(F)c(S(=O)(=O)N2CCCC2)c1 | -16%
O=C(NCc1ccc(F)cc1)C1CN(c2cccc(Cl)c2)C(=O)N1 (centres undefined) | 4%[44.1 µM]
O=C(Nc1ccc(-c2nnc3n2CCCC3)cc1)Nc1cccc(Cl)c1 | -8%
CCOCC(=O)N1CCC2(CC1)CC(Cc1nc(-c3ccncc3)no1)CCO2 (centres undefined) | 4%
CCOc1ccc(NC(=O)c2cnc(Nc3ccccc3OC)c3ccccc23)cc1 | i
O=C1NC(=NC2CCCC2)C2(CCCN(CC3CCCCC3)C2)N1c1cc(F)cc(F)c1 (centres undefined) | 4.5µM*
CCc1nc(C)c(C(=O)N2C[C@H]3CC[C@@H]2CN(C(=O)c2ccccc2)C3)s1 | -3%
COc1cccc(C(=O)c2sc(Nc3ccc(F)c(Cl)c3)nc2N)c1 | i
O=C(Cc1ccc(O)cc1)N1Cc2ccccc2CC2(CCN(Cc3ccncc3)C2)C1 (centres undefined) | 7.9µM*
CCC(C)NC(=O)N1CCC(c2nn(CC(=O)NC)c3c2COCC3)CC1 (centres undefined) | 26%[5.79 µM]
CCn1ccc(C(=O)N2CCOc3ccc(CCC(N)=O)cc3C2)n1 | -23%
O=C(Nc1ccc(F)cc1F)N[C@H]1C[C@H]2C(=O)NC[C@@H](CCC(=O)N3CCCCC3)N2C1 | i
